Measured values taken from PMC7862700, “An all-to-all approach to the identification of sequence-specific readers for epigenetic DNA modifications on cytosine”.

Experiments:
Test in all cases: DAPPL (digital affinity profiling via proximity ligation, sequencing); 10 mM Tris-HCl pH 7.5, 50 mM NaCl, 1 mM DTT, 4% glycerol, room temperature, 30 min; GST-TFs on glutathione beads, 16-mer random dsDNA library, 0.1% formaldehyde crosslink after washing; high values mean tight binding
Conditions in all cases: protein: recombinant; tags: N-terminal GST; dsDNA, one strand shown
[1] = target: T1, FLI1 (Homo sapiens, UniProt Q01543 1-452)
T1 sequence: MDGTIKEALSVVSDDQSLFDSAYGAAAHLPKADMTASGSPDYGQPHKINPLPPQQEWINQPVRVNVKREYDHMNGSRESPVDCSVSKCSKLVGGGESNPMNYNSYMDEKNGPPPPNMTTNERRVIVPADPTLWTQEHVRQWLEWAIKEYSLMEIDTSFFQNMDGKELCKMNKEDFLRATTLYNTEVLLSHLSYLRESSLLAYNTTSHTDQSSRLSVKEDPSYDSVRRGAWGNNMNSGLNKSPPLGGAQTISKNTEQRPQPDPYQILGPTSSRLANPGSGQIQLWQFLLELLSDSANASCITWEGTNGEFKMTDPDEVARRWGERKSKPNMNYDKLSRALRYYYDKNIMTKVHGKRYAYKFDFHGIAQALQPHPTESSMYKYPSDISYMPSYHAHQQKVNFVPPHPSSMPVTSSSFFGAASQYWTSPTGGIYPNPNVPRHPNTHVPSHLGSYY
Summary of the method: (§1)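 The binding signal reported is, for every hexamer, its read frequency for a factor over its read frequency for the tag-only sample. Reads came from pools of yeast-expressed, GST-fused human transcription factors on glutathione beads, barcoded with DNA and mixed with that sample, which were incubated with 200 nmole of a random double-stranded 16-mer DNA library in Tris/NaCl/DTT/glycerol buffer at room temperature for 30 min. After washing, the pools were crosslinked with 0.1% formaldehyde, proximity-ligated with BsaI/T4 ligase for 1 h at 37 °C, PCR-amplified and sequenced on an Illumina NextSeq500.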

[2] = target: T2, ELK1 (Homo sapiens, UniProt P19419 1-428)
T2 sequence: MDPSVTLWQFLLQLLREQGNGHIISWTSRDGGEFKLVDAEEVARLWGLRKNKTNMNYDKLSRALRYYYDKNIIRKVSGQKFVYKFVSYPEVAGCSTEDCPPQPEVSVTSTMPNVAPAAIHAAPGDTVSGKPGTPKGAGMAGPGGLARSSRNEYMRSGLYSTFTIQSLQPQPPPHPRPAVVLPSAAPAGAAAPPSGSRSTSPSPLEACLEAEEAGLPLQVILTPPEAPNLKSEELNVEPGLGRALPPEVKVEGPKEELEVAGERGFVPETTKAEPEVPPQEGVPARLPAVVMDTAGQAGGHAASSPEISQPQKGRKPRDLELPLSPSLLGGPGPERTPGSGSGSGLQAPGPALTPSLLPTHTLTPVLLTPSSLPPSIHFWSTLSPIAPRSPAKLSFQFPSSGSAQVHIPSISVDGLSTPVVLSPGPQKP
Summary of the method: as §1

[3] = target: T3, GABPA (Homo sapiens, UniProt Q06546 1-454)
T3 sequence: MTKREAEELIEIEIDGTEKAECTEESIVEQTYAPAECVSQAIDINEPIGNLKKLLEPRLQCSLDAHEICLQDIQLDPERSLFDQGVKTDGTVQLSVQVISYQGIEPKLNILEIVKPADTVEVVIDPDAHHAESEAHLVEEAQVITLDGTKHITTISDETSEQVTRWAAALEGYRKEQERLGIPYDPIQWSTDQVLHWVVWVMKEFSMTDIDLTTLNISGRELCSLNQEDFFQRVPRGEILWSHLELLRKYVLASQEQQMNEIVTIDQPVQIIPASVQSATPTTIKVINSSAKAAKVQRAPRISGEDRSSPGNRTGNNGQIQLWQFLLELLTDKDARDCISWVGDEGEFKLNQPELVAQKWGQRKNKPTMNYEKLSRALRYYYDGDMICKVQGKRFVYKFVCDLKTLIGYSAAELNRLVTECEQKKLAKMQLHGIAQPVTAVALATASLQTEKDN
Summary of the method: as §1

[4] = target: T4, ERG (Homo sapiens, UniProt P11308 1-479)
T4 sequence: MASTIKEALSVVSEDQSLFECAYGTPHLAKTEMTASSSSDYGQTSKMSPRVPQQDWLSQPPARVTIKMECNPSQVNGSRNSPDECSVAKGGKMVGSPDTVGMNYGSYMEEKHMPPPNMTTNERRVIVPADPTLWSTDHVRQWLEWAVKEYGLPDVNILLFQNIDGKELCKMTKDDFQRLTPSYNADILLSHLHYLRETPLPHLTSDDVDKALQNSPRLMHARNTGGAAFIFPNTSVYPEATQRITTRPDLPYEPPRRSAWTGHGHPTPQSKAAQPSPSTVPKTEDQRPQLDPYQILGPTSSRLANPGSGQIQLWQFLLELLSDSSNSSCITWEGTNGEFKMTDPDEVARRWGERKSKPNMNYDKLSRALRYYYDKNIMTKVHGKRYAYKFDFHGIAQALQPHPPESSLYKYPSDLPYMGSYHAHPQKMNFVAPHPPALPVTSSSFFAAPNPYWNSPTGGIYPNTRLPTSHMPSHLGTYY
Summary of the method: as §1

[5] = target: ELF1 (Homo sapiens, UniProt P32519 1-619)
Sequence of ELF1 (P32519 whole entry): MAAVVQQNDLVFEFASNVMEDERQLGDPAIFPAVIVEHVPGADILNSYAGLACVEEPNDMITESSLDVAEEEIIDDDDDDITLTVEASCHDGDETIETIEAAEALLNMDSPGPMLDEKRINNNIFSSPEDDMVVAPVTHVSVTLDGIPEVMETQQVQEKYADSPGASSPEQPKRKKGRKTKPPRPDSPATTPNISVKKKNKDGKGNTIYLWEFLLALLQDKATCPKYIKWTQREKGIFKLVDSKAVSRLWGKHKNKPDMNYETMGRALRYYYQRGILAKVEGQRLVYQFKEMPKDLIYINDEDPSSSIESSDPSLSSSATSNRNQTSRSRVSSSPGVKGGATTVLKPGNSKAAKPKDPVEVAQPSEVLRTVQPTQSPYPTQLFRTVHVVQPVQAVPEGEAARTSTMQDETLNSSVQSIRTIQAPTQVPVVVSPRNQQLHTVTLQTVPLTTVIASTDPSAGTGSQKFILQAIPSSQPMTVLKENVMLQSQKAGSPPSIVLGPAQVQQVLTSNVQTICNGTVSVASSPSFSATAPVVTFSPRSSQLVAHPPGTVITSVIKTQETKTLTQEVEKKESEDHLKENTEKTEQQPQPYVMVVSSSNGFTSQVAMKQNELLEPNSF
Summary of the method: as §1

[6] = target: T5, EHF (Homo sapiens, UniProt Q9NZC4 1-300)
T5 sequence: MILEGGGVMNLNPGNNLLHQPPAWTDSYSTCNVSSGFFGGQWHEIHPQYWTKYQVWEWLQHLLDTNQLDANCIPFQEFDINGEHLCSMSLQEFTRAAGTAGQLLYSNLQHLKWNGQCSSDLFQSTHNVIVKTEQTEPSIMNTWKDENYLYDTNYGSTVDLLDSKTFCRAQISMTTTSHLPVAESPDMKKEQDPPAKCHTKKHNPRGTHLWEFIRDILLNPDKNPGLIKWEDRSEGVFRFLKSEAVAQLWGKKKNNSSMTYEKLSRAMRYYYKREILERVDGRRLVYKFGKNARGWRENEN
Summary of the method: as §1

[7] = target: SPI1 (Homo sapiens, UniProt P17947 1-270)
Summary of the method: as §1

[8] = target: SPIB (Homo sapiens, UniProt Q01892 1-262)
Sequence of SPIB (Q01892 whole entry): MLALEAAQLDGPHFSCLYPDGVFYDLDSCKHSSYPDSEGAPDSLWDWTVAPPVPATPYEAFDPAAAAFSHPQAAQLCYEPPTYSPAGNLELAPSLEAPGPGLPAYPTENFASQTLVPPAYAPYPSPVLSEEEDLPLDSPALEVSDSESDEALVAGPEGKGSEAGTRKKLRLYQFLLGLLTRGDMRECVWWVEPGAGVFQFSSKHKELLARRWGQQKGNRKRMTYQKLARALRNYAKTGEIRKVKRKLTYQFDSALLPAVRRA
Summary of the method: as §1

[9] = target: T6, ELK3 (Homo sapiens, UniProt P41970 1-407)
T6 sequence: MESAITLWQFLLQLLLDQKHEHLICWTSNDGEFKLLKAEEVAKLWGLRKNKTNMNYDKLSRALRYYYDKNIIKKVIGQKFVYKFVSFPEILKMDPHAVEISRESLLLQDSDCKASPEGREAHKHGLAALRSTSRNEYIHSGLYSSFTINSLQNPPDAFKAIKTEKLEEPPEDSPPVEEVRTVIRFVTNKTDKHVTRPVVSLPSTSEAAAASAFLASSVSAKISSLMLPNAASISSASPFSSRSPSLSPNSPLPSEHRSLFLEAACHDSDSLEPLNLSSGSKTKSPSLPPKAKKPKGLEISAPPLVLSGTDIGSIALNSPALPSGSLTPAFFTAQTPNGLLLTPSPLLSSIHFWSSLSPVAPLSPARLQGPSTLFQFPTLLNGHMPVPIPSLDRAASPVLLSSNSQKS
Summary of the method: as §1

Sequence	binding signal [1]	binding signal [2]	binding signal [3]	binding signal [4]	binding signal [5]	binding signal [6]	binding signal [7]	binding signal [8]	binding signal [9]
ACCTCC	1.38 fold enrichment (6-mer frequency, TF over GST control)	1.42 fold enrichment (6-mer frequency, TF over GST control)	1.43 fold enrichment (6-mer frequency, TF over GST control)	1.36 fold enrichment (6-mer frequency, TF over GST control)	1.44 fold enrichment (6-mer frequency, TF over GST control)	1.31 fold enrichment (6-mer frequency, TF over GST control)	1.31 fold enrichment (6-mer frequency, TF over GST control)	1.4 fold enrichment (6-mer frequency, TF over GST control)	1.46 fold enrichment (6-mer frequency, TF over GST control)
CAACCT	1.2 fold enrichment (6-mer frequency, TF over GST control)	1.16 fold enrichment (6-mer frequency, TF over GST control)	1.23 fold enrichment (6-mer frequency, TF over GST control)	1.13 fold enrichment (6-mer frequency, TF over GST control)	1.2 fold enrichment (6-mer frequency, TF over GST control)	1.21 fold enrichment (6-mer frequency, TF over GST control)	1.14 fold enrichment (6-mer frequency, TF over GST control)	1.17 fold enrichment (6-mer frequency, TF over GST control)	1.08 fold enrichment (6-mer frequency, TF over GST control)
ACGATA	1.19 fold enrichment (6-mer frequency, TF over GST control)	1.12 fold enrichment (6-mer frequency, TF over GST control)	1.23 fold enrichment (6-mer frequency, TF over GST control)	1.14 fold enrichment (6-mer frequency, TF over GST control)	1.19 fold enrichment (6-mer frequency, TF over GST control)	1.15 fold enrichment (6-mer frequency, TF over GST control)	1.09 fold enrichment (6-mer frequency, TF over GST control)	1.23 fold enrichment (6-mer frequency, TF over GST control)	1.16 fold enrichment (6-mer frequency, TF over GST control)
TAGTGT	1.17 fold enrichment (6-mer frequency, TF over GST control)	1.16 fold enrichment (6-mer frequency, TF over GST control)	1.14 fold enrichment (6-mer frequency, TF over GST control)	1.02 fold enrichment (6-mer frequency, TF over GST control)	1.14 fold enrichment (6-mer frequency, TF over GST control)	1.11 fold enrichment (6-mer frequency, TF over GST control)	1.12 fold enrichment (6-mer frequency, TF over GST control)	1.14 fold enrichment (6-mer frequency, TF over GST control)	1.08 fold enrichment (6-mer frequency, TF over GST control)
AAGTAG	1.12 fold enrichment (6-mer frequency, TF over GST control)	1.21 fold enrichment (6-mer frequency, TF over GST control)	1.2 fold enrichment (6-mer frequency, TF over GST control)	1.24 fold enrichment (6-mer frequency, TF over GST control)	1.15 fold enrichment (6-mer frequency, TF over GST control)	1.23 fold enrichment (6-mer frequency, TF over GST control)	1.35 fold enrichment (6-mer frequency, TF over GST control)	1.13 fold enrichment (6-mer frequency, TF over GST control)	1.26 fold enrichment (6-mer frequency, TF over GST control)
CGACCA	1.2 fold enrichment (6-mer frequency, TF over GST control)	1.27 fold enrichment (6-mer frequency, TF over GST control)	1.23 fold enrichment (6-mer frequency, TF over GST control)	1.15 fold enrichment (6-mer frequency, TF over GST control)	1.31 fold enrichment (6-mer frequency, TF over GST control)	1.28 fold enrichment (6-mer frequency, TF over GST control)	1.24 fold enrichment (6-mer frequency, TF over GST control)	1.16 fold enrichment (6-mer frequency, TF over GST control)	1.37 fold enrichment (6-mer frequency, TF over GST control)
GTTTGA	1.29 fold enrichment (6-mer frequency, TF over GST control)	1.19 fold enrichment (6-mer frequency, TF over GST control)	1.36 fold enrichment (6-mer frequency, TF over GST control)	1.12 fold enrichment (6-mer frequency, TF over GST control)	1.16 fold enrichment (6-mer frequency, TF over GST control)	1.06 fold enrichment (6-mer frequency, TF over GST control)	1.23 fold enrichment (6-mer frequency, TF over GST control)	1.16 fold enrichment (6-mer frequency, TF over GST control)	1.12 fold enrichment (6-mer frequency, TF over GST control)
